From PubChem BioAssay
Shown are actives, neighbours in structure and some others; about 3.1% of the full set was active somewhere.
SSB-PriA inh: blocks PriA binding to SSB C-terminal tail; AlphaScreen SSBct-PriA binding, biotinylated peptide; inhibition, % at 33 µM; 0.6% of 430,000 active; in the data active = inhibition mostly above about 37%, no sharp cut-off; inactive = mostly below about 20%;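 also: plate controls were negative control peptide for no effect and reference peptide for full effect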
Anthrax LF prot: inhibitors of Bacillus anthracis lethal factor protease; P15917; multiplex microsphere protease cleavage assay, LF; inhibition, % at 10 µM; 0.12% of 360,000 active; also: plate controls were buffer without enzyme for full effect and enzyme alone for no effect
BoNT A protease: BoNT A light chain protease inhibition; multiplex microsphere protease substrate cleavage, flow cytometry; inhibition, % at 10 µM; 0.17% of 360,000 active; also: plate controls were buffer without enzyme for full effect and enzyme alone for no effect
BoNT F protease: BoNT F light chain protease inhibition | Multiplex microsphere protease cleavage assay, flow cytometry | inhibition, % at 10 µM | 0.22% of 360,000 active; in the data active = inhibition above about 35%, passing the limit was not always enough; inconclusive = no clear call, values can overlap the other calls; also: plate controls were buffer without enzyme for full effect and enzyme alone for no effect
Autofluor counter: flagged as autofluorescent in microsphere protease counterscreen; fluorescence intensity (no concentration beside the values); 3.1% of 360,000 active; compound autofluorescence counterscreen, microsphere flow cytometry; active compounds read high; in the data active = fluorescence intensity above about 16000; inconclusive = no clear call, values can overlap the other calls
* = called active by the depositor; u = inconclusive; x = not tested or not shown. Rule as the data show it, unless noted: active = inhibition above about 30%; inconclusive = no clear call, values can overlap the other calls; inactive = below that.

SMILES	SSB-PriA inh	Anthrax LF prot	BoNT A protease	BoNT F protease	Autofluor counter
C=CCNC(=O)c1ccc(-c2nc(-c3ccc(Cl)c(Cl)c3)cs2)cc1	-19.7	-3.7	u	-3.1	22537*
Cc1ccnc(NC2(C(F)(F)F)N=C(c3ccccc3)NC2=O)c1 (configuration not stated)	-5.5	-3.3	2.6	4.6	19679*
O=C(NC1CCCCC1)N(Cc1cc2cc3c(cc2[nH]c1=O)OCCO3)CC1CCCO1 (configuration not stated)	-8.8	-8.2	u	2.4	18971*
CC(=O)Oc1ccc2c3c(c(=O)oc2c1)CCCC3	-8.6	6.9	-1.7	-9.1	3676
O=C(CSc1ccc(-c2ccccc2)nn1)NCc1ccco1	-11.1	-6.1	0.4	-4.4	8849
O=C1N(Cc2ccccc2F)c2ccccc2C12OCCCO2	-18.9	-0.9	-0.1	-2.8	20831*
Cc1c(Cl)cccc1NC(=O)CCN1CCCCCC1	4.4	18.9	-2.0	-9.7	8142
CC1(C)CC(=O)C2=C(C1)OC(=N)C(C#N)[C@H]2c1ccco1 (some centres not stated)	-1.0	x	x	x	x
CCN(CC)c1ccc(/C=C/c2ccc3ccc(OC)cc3[n+]2CC)cc1	-1.1	-3.8	59.5*	-111.3	3250
COC(=O)CSc1nnc(-c2ccncc2)n1N	-11.2	-2.6	2.3	-0.4	19048*
CN(CC(=O)NC1CCCCC1)S(=O)(=O)c1ccc(Cl)cc1	-6.8	7.6	1.0	10.4	6633
COc1ccc(CCNC(=O)C2CCN(Cc3nc(-c4ccccc4C)oc3C)CC2)cc1OC	-16.5	-6.9	-1.6	-4.0	22311*
O=C(Nc1ccc(S(=O)(=O)N2CCOCC2)cc1)c1ccco1	-3.4	-1.5	-0.9	-5.0	4574
Cc1[nH]nc(C(=O)O)c1Br	1.0	x	x	x	x
COC(=O)c1sc(N)c(C(=O)OC)c1COC(=O)c1c(C)noc1C	-3.1	-6.2	5.5	10.3	20148*
O=S(=O)(Nc1cccc(-c2ccc3nncn3n2)c1)c1cccnc1	2.0	x	x	x	x
Cn1c(CCNC(=O)c2ccccc2)nc2cc(NC(=O)C3CCCCC3)ccc21	-19.6	-0.7	2.6	1.9	18656*
O=C(CCc1csc(NC(=O)NC2CCCCC2)n1)NCc1cccs1	-4.0	x	x	x	x
CCCN1CCCc2ccc(N)cc21	129.9*	x	x	x	x
Cc1nn(S(C)(=O)=O)c(C)c1S(=O)(=O)N1CCC(C)CC1	7.0	x	x	x	x
Cc1ccc(C(c2sc3nc(C)nn3c2O)N2CC(C)OC(C)C2)cc1 (configuration not stated)	4.1	-2.5	-0.1	4.0	4891
COc1cc(-c2nc(-c3ccccc3)c(-c3cccs3)[nH]2)cc(OC)c1O	13.8	-0.3	-1.4	-2.1	24448*
O=C(Nc1ccccc1C(=O)Nc1ccccn1)c1ccccc1F	-6.7	11.4	0.8	45.0*	4072
Cc1cc(NC(=O)c2c(F)cccc2F)n(-c2nc3ccccc3[nH]2)n1	-1.9	-3.4	-2.6	-5.2	16824*
Cc1ccc(CNC(=O)CCc2c(C)nc3c(c(C)nn3-c3ccc(C)cc3)c2C)cc1	-11.1	0.5	-0.9	-3.9	6127
SMILES	SSB-PriA inh	Anthrax LF prot	BoNT A protease	BoNT F protease	Autofluor counter
O=C(Cc1cc(-c2ccco2)on1)NCCc1c[nH]c2ccccc12	10.0	x	x	x	x
Cc1[nH]n(C(N)=S)c(=O)c1N=Nc1ccc(S(=O)(=O)N2CCCCCC2)cc1	-12.2	-3.0	u	-11.9	21910*
O=C(Oc1ccc2c(c1)OCO2)c1ccc(Br)c(S(=O)(=O)N2CCOCC2)c1	1.0	-2.3	u	-2.3	23166*
CCOc1cc(-c2nnc(NC(=O)c3cccc4ccccc34)o2)cc(OCC)c1OCC	1.0	x	x	x	x
Cc1ccc(N2CN=c3s/c(=C\c4ccccn4)c(=O)n3C2)cc1	x	1.3	u	3.7	18880*
Cc1csc(NC(=O)CSc2nnc3ncccn23)n1	-5.2	-0.2	-4.3	-6.1	22164*
Cc1ccccc1-n1sc2cc(F)ccc2c1=O	-6.6	-0.2	88.6*	-7.6	4686
Cc1n[nH]c(C)c1S(=O)(=O)NCCOc1ccc2nnc(-c3ccccc3)n2n1	2.0	x	x	x	x
Cc1ccc(CSc2nnc(-c3cccnc3)n2N)cc1	-12.7	0.1	-1.3	-3.8	23095*
Cn1cc(C(O)CNC(=O)c2c(F)cccc2Cl)c2ccccc21 (configuration not stated)	-7.0	x	x	x	x
COc1ccc(NC(=O)c2cccnc2Cl)c(S(=O)(=O)N2CCOCC2)c1	-17.5	-0.2	2.3	3.6	22564*
